Whole data set: some 35,000 sequences, median “fluorescence intensity (a.u.)” near 10,000, cut for the highest 2% near 52,000. Many of the other results were omitted from the sample, so the highest values are more common in it than they were.

The target of the test is T1, OsWOX13 (Oryza sativa, UniProt Q5QMM3 1-267).
T1 sequence: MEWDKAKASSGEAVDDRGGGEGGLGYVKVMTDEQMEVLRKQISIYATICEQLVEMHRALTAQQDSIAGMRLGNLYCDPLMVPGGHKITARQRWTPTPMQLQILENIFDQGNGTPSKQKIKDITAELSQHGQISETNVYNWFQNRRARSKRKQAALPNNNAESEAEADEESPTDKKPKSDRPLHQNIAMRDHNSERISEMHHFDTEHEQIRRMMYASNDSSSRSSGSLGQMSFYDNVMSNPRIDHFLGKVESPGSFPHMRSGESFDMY
Briefly: protein-binding microarray (RPBM); PBS, 2% BSA, 51.3 ng/ul salmon testes DNA, 50 uM zinc acetate, 200 nM TF, 25 C, 1 h; high values mean tight binding. As to conditions: protein: recombinant; tags: N-terminal polyhistidine and DsRed monomer fusion (pET32a); label: CyDye5-dUTP incorporated in the synthesized complementary strand; 3' TTTTT single-stranded linker to array surface; dsDNA, one strand shown. Summed up: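 Ni–NTA purification followed expression in E. coli BL21-CodonPlus of transcription factors fused N-terminally to a polyhistidine tag and DsRed. At 200 nM in PBS with 2% BSA, salmon testes DNA and 50 µM zinc acetate, the protein was incubated for 1 h at 25 °C with a custom Agilent array that had been primer-extended with Cy5-dUTP and blocked with 2% BSA. After washing, the array was read on an Axon 4000B scanner. The binding signal is per-feature fluorescence intensity in arbitrary units.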
On to “AGCTGATCTATCCAAATTGGTGAAACTAATTGTAAATTCTCGGAGTCACCTAGTGCAG”, for which the binding signal was 11000 fluorescence intensity (a.u.).

Turning to “ATGGATTAATTAGGCTCAAAAGATTTGTCTCACTATTTCCCGGAGTCACCTAGTGCAG”, the binding signal is 13500 fluorescence intensity (a.u.).

For the sequence “AATACTTGCAAATTAGCTAACTAGTTCTCCTAATTGAGCCCGGAGTCACCTAGTGCAG”, the binding signal was 9350 fluorescence intensity (a.u.).

Take “AACTAACAGATTATTCTATGTCGGTTTATTATAATCCAACCGGAGTCACCTAGTGCAG”: the binding signal was 15700 fluorescence intensity (a.u.).

Regarding “TCTTGATTGGTTGTTTTGGTTTGTTTCTTATTTATGTTTGCGGAGTCACCTAGTGCAG”, the binding signal was 54100 fluorescence intensity (a.u.).

On to “GTTTCTAATTAACTAAATTAATTAATTAGCATGATTGGTCCGGAGTCACCTAGTGCAG”, for which the binding signal is 64700 fluorescence intensity (a.u.).

For the sequence “TTTAATCACTAATTAATTGTTGATTAGCGGCAAGTGTGACCGGAGTCACCTAGTGCAG”, the binding signal is 63800 fluorescence intensity (a.u.).

For “TTTTATAATTCGATGACAAATTGAGAGACCTTGGGTGTACCGGAGTCACCTAGTGCAG”, the binding signal is 13200 fluorescence intensity (a.u.).

As to “CCGACCCGTTGGATTGATAAAACCAACTGCTTCCCGCTCCCGGAGTCACCTAGTGCAG”, the binding signal is 6190 fluorescence intensity (a.u.).

“GGTTGATTGTGAAGTTAATTATTTAACATCTCAATTATAACGGAGTCACCTAGTGCAG”: the binding signal was 32800 fluorescence intensity (a.u.).

For “CGGCTAATTAATTTATATTTCTATATGTATTGACCCTGTTCGGAGTCACCTAGTGCAG”, the binding signal was 61100 fluorescence intensity (a.u.).

Turning to “GACCAACGGTGATTATTAACATGATCTATATCTATCTATCCGGAGTCACCTAGTGCAG”, the binding signal was 5820 fluorescence intensity (a.u.).

Regarding “CGTGGTCTCTAATTTGTTTTGTTCGTTCTCCTTTCTTGTTCGGAGTCACCTAGTGCAG”, the binding signal is 4660 fluorescence intensity (a.u.).

Consider “TTAAATGATAGAAATACAATTATTACGGAATAGAATGTAGCGGAGTCACCTAGTGCAG”, for which the binding signal was 29100 fluorescence intensity (a.u.).

“CTAAATTATACGGAGATGATAATGTAGTTACAGTGCAGTTCGGAGTCACCTAGTGCAG”: the binding signal was 21900 fluorescence intensity (a.u.).

On to “GGCGTTAATCACGTGATGGGCATGGATAGTGATTTAGATTCGGAGTCACCTAGTGCAG”, for which the binding signal is 13900 fluorescence intensity (a.u.).

Regarding “ATATATAATCATTGATCTTAATTATTGAGTGTCAGTAGTACGGAGTCACCTAGTGCAG”, the binding signal is 24400 fluorescence intensity (a.u.).

As to “TGGATTAATTTCTCCTCTTCTCTTCCTCCCGTTTATAATACGGAGTCACCTAGTGCAG”, the binding signal was 6370 fluorescence intensity (a.u.).

For “ACATTTACTTAATTGTAAATATATATTTTGGTAATATATGCGGAGTCACCTAGTGCAG”, the binding signal was 9650 fluorescence intensity (a.u.).

In the case of “ACATGACTAATCTTATTGACTTAAGAGCTGATTAGGATACCGGAGTCACCTAGTGCAG”, the binding signal was 20200 fluorescence intensity (a.u.).

“CTTAATTTGGCACTGCCCAAGAAAATTTTGACAAGTACTTCGGAGTCACCTAGTGCAG”: the binding signal is 9440 fluorescence intensity (a.u.).

Turning to “CCAGCTTAATTGAGCCTGATTAGCCGAATCCATAATTGTGCGGAGTCACCTAGTGCAG”, the binding signal is 63800 fluorescence intensity (a.u.).

For the sequence “GTGATGATGAATTAATTGCTGAATGGCGAATGCAGTGCAGCGGAGTCACCTAGTGCAG”, the binding signal is 58900 fluorescence intensity (a.u.).

For the sequence “TCGCTTTGATTGACACTAAGAACCTCGCTGCGCATCTCGTCGGAGTCACCTAGTGCAG”, the binding signal is 58600 fluorescence intensity (a.u.).

For the sequence “CATTTACTAATTTGTTTGCTTGATTGTCCTGGCGAAATTGCGGAGTCACCTAGTGCAG”, the binding signal was 40000 fluorescence intensity (a.u.).

For the sequence “TAATATTTAAATTAAACCTATAATCAAGCAGATGATTTATCGGAGTCACCTAGTGCAG”, the binding signal is 8840 fluorescence intensity (a.u.).

Take “GTTGATGGGCAGCTTAATTACGGCCCGCCTGTTTAGCCAACGGAGTCACCTAGTGCAG”: the binding signal is 17500 fluorescence intensity (a.u.).

For the sequence “TCTTGATTGAAACAATCTTTTGATCCCATAATCTTGCCCGCGGAGTCACCTAGTGCAG”, the binding signal is 63700 fluorescence intensity (a.u.).

As to “CTCTGATAGATTGCGACCTTCTTGTTGTTTAACAACGTTACGGAGTCACCTAGTGCAG”, the binding signal is 54000 fluorescence intensity (a.u.).

Turning to “GGCAAATTGTCAAGGTTAACCGTAAATCTACAGTGCCAATCGGAGTCACCTAGTGCAG”, the binding signal is 15500 fluorescence intensity (a.u.).

For the sequence “GATATGAGTGACTAATTGACTTTGTGTTGATTTCGAGCAGCGGAGTCACCTAGTGCAG”, the binding signal is 34600 fluorescence intensity (a.u.).

Take “TATATTATTTGTCAATCTTATTGTCAACTTATTAATCATCCGGAGTCACCTAGTGCAG”: the binding signal is 7160 fluorescence intensity (a.u.).

Take “AGATGCTGATTGGTTGCGAACTATCTGTTCAATTTGCATCCGGAGTCACCTAGTGCAG”: the binding signal is 46300 fluorescence intensity (a.u.).

For “CCCGCTTGAATGGATGGCAATCAACACAAGGAACAGACCGCGGAGTCACCTAGTGCAG”, the binding signal is 13700 fluorescence intensity (a.u.).

Turning to “TTGCTGATTGAAGCTGATACTGTCGTGAAATGAACCATGTCGGAGTCACCTAGTGCAG”, the binding signal was 38200 fluorescence intensity (a.u.).

As to “GTGATTGAAATGGATCCTGGTCGGAAATGAATCCTGGTCGCGGAGTCACCTAGTGCAG”, the binding signal is 43700 fluorescence intensity (a.u.).

Take “TTTTGAAATTTCAGATTATTTTGTGTGGTTTTGTAATTTGCGGAGTCACCTAGTGCAG”: the binding signal was 4570 fluorescence intensity (a.u.).

As for “TATGATTTATAAATTAATGGATTTAAAGTTTTAAGTTAATCGGAGTCACCTAGTGCAG”, the binding signal is 43900 fluorescence intensity (a.u.).

For the sequence “ATCGTAGTGTAATTACACTGTAACTTATATGTAATTACACCGGAGTCACCTAGTGCAG”, the binding signal was 12100 fluorescence intensity (a.u.).

In the case of “GAGATTTGTTTGATGTATCAGGGTGTCACGTTGTCATGTTCGGAGTCACCTAGTGCAG”, the binding signal was 3440 fluorescence intensity (a.u.).

Regarding “CTTCTGATAACAACTGATTAGAAACTATGTTAATTTGATGCGGAGTCACCTAGTGCAG”, the binding signal was 31100 fluorescence intensity (a.u.).

For the sequence “CCCGTGGCTCGACTTGATGGCGTGGAGAATGGACGAGTACCGGAGTCACCTAGTGCAG”, the binding signal is 6970 fluorescence intensity (a.u.).

Turning to “CCTGATTCTGATTGGCGCCAACGTACGTACTGTACATGCGCGGAGTCACCTAGTGCAG”, the binding signal is 56900 fluorescence intensity (a.u.).

“CAGTTATGTGATTGGACTATAAATACGATATATGTTGTGTCGGAGTCACCTAGTGCAG”: the binding signal was 28700 fluorescence intensity (a.u.).

In the case of “TCTAAACATATCCAGATAAATTATTCTGAGATGAGTCTCACGGAGTCACCTAGTGCAG”, the binding signal is 3670 fluorescence intensity (a.u.).

On to “TTTCTTGATTTGGTTGGGATTGGTTGTTCTTGGGCTTATCCGGAGTCACCTAGTGCAG”, for which the binding signal was 24600 fluorescence intensity (a.u.).

With “TTGCTAATTAATTTATGTTAATTAGTAGCTAACCTAGCTGCGGAGTCACCTAGTGCAG”, the binding signal is 65200 fluorescence intensity (a.u.).
